The structures appear in SMILES notation. Results filed as inconclusive are left out. Calls of active or inactive are those of the source. The call rests on the fitted dose curve; in most records, active means well fitted cell-killing curve with a large enough effect; inconclusive means small, poorly fitted or top-dose-only effect, or effect the other way; inactive means no such curve, though single readings can be large or run the other way.
Potency means the concentration at half of the fitted maximal effect.

The nature of one assay: Quantitative High-Throughput drug screen in 47 multiple myeloma cell lines against the NCATS MIPE library collection: XG1_PLB cell viability assay (AID 1919866). Further: nearly all actives have a fitted effect of over 35% in size. Conditions: CellTiter-Glo ATP, 48 h; series mostly up to 45.8 µM. In a few lines:
(§1)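 Myeloma cells (500/well) treated with MIPE 4.0 compounds for 48 h at 37 °C, 5% CO2. Viability read as ATP via CellTiter-Glo luminescence after 5 min at RT; DMSO-only wells = 100%, media-only = 0% viability.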
On the technique in general: In ATP-based viability assays light output follows the ATP content of the culture.
With `CC=C1NC(=O)[C@H]2CSSCCC=C[C@H](CC(=O)N[C@H](C(C)C)C(=O)N2)OC(=O)[C@H](C(C)C)NC1=O`, the Potency was 0.0264 µM (active). Still for that read-out and setting: the figure for `O=C(Nc1nc2cccc(-c3ccc(CN4CCS(=O)(=O)CC4)cc3)n2n1)C1CC1` is 14.8 µM (active); for `COCCn1c2c([n+](Cc3cnccn3)c1C)C(=O)c1ccccc1C2=O` it is 0.0074 µM (active); for `COc1cc2c(cc1-c1c(C)noc1C)ncc1[nH]c(=O)n([C@H](C)c3ccccn3)c12` it is 5.9 µM (active).

Consider `Nc1nc(Nc2ccc(S(N)(=O)=O)cc2)nn1C(=O)c1c(F)cccc1F`, for which the Potency is 2.35 µM (active).

Consider `O=C(Nc1cn[nH]c1-c1nc2ccc(CN3CCOCC3)cc2[nH]1)NC1CC1`, for which the Potency is 0.148 µM (active). Regarding `CNC(=O)c1cc(Oc2ccc(NC(=O)Nc3cc(C(C)(C)C)nn3-c3ccc4ncccc4c3)c(F)c2)ccn1`, the Potency is 7.43 µM (active).

For the compound `O=C(CCCCCCC(=O)Nc1ccc([C@H]2O[C@@H](CSc3nc(-c4ccccc4)c(-c4ccccc4)o3)C[C@@H](c3ccc(CO)cc3)O2)cc1)NO`, the Potency is 10.5 µM (active). Regarding `O=C(NCCCNc1nc(Nc2cccc(NC(=O)N3CCCC3)c2)ncc1I)c1cccs1`, the Potency is 1.05 µM (active). Still for that read-out and setting: the figure for `NC1(Cc2ccc(Cl)cc2)CCN(c2ncnc3[nH]ccc23)CC1` is 3.72 µM (active).

With `CC(C)[C@H](C(=O)Nc1ccc(C(=O)NO)cc1)c1ccccc1`, the Potency is 0.833 µM (active). Turning to `COC(=O)Nc1ccc(-c2nc(N3CCOCC3)c3cnn(C4CCN(Cc5cccnc5)CC4)c3n2)cc1`, the Potency was 0.0235 µM (active). Turning to `C#Cc1cccc(Nc2ncnc3cc(OC)c(OCCCCCCC(=O)NO)cc23)c1`, the Potency is 0.0743 µM (active). Still for that read-out and setting: the value for `COCCOc1ccc2c(c1)ncn2-c1ccc2cccc(N3CCC(N)CC3)c2n1` was 0.132 µM (active); that for `c1cc(-c2cnn3cc(-c4ccc(OCCN5CCCCC5)cc4)cnc23)ccn1` was 5.9 µM (active).

A further assay is described as follows: Quantitative High-Throughput drug screen in 47 multiple myeloma cell lines against the NCATS MIPE library collection: VP6_DJ cell viability assay (AID 1919867). Further: nearly all actives have a fitted effect of over 40% in size. Conditions: ATP luminescence, 48 h; series mostly up to 45.8 µM. The essentials:
as §1
Take `CC=C1NC(=O)[C@H]2CSSCCC=C[C@H](CC(=O)N[C@H](C(C)C)C(=O)N2)OC(=O)[C@H](C(C)C)NC1=O`: the Potency was 0.001 µM (active). With `O=C(Nc1nc2cccc(-c3ccc(CN4CCS(=O)(=O)CC4)cc3)n2n1)C1CC1`, the Potency is 18.7 µM (active). Turning to `COCCn1c2c([n+](Cc3cnccn3)c1C)C(=O)c1ccccc1C2=O`, the Potency is 0.0148 µM (active). Still for that read-out and setting: the value for `CCc1c2c(nc3ccc(O)cc13)-c1cc3c(c(=O)n1C2)COC(=O)[C@]3(O)CC` was 0.662 µM (active). Take `CCC[C@H](NC(=O)C(C#N)=Cc1cccc(Br)n1)c1ccccc1`: the Potency is 2.09 µM (active). Still for that read-out and setting: the figure for `CC(NCc1ccc2c(c1)nc(NC(=O)c1ccc(-c3cn[nH]c3)s1)n2CC(C)(C)O)C(C)(C)C` (configuration not stated) is 0.187 µM (active). Same read-out and setting: the figure for `CNC(=O)c1c(F)cccc1Nc1nc(Nc2cc3c(cc2OC)CCN3C(=O)CN(C)C)nc2[nH]ccc12` is 0.105 µM (active); for `CC(C)CC(=O)Nc1n[nH]c2c1CN(C(=O)C1CCN(C)CC1)C2(C)C` it is 1.48 µM (active); for `COc1cc2c(cc1-c1c(C)noc1C)ncc1[nH]c(=O)n([C@H](C)c3ccccn3)c12` it is 0.833 µM (active).

As to `COc1cc(=C2C=c3ccccc3=N2)[nH]c1=Cc1[nH]c(C)cc1C`, the Potency is 1.66 µM (active). On the same count and under the same terms, the figure for `Nc1nc(Nc2ccc(S(N)(=O)=O)cc2)nn1C(=O)c1c(F)cccc1F` is 5.26 µM (active); for `NC(=O)c1c(OCc2c(F)cc(Br)cc2F)nsc1NC(=O)NCCCCN1CCCC1` it is 10.5 µM (active). Still for that read-out and setting: the figure for `Nc1cc(C(F)(F)F)c(-c2cc(N3CCOCC3)nc(N3CCOCC3)n2)cn1` is 0.743 µM (active); for `O=C(Nc1cn[nH]c1-c1nc2ccc(CN3CCOCC3)cc2[nH]1)NC1CC1` it is 2.96 µM (active). On the same count and under the same terms, the figure for `C[C@@]12O[C@@H](C[C@]1(O)CO)n1c3ccccc3c3c4c(c5c6ccccc6n2c5c31)CNC4=O` is 0.264 µM (active). Turning to `CNC(=O)c1cc(Oc2ccc(NC(=O)Nc3cc(C(C)(C)C)nn3-c3ccc4ncccc4c3)c(F)c2)ccn1`, the Potency was 4.69 µM (active). Still for that read-out and setting: the value for `O=C(CCCCCCC(=O)Nc1ccc([C@H]2O[C@@H](CSc3nc(-c4ccccc4)c(-c4ccccc4)o3)C[C@@H](c3ccc(CO)cc3)O2)cc1)NO` was 7.43 µM (active). In the case of `O=C(NCCCNc1nc(Nc2cccc(NC(=O)N3CCCC3)c2)ncc1I)c1cccs1`, the Potency was 2.09 µM (active).

With `NC1(Cc2ccc(Cl)cc2)CCN(c2ncnc3[nH]ccc23)CC1`, the Potency is 3.72 µM (active). `CC(C)[C@H](C(=O)Nc1ccc(C(=O)NO)cc1)c1ccccc1`: the Potency was 0.372 µM (active).

In the case of `COC(=O)Nc1ccc(-c2nc(N3CCOCC3)c3cnn(C4CCN(Cc5cccnc5)CC4)c3n2)cc1`, the Potency is 0.0469 µM (active). The same measure, in the same setting: the figure for `C#Cc1cccc(Nc2ncnc3cc(OC)c(OCCCCCCC(=O)NO)cc23)c1` is 0.296 µM (active). For `CN1CCN(Cc2ccc(NC(=O)Nc3ccc(Oc4cc(NC(=O)C5CC5)ncn4)cc3)cc2C(F)(F)F)CC1`, the Potency is 0.0935 µM (active). In the case of `C=CC(=O)Nc1cc2c(Nc3ccc(F)c(Cl)c3)ncnc2cc1OCCCN1CCOCC1`, the Potency is 1.18 µM (active). For `O=C(Cc1ccc(-c2ccc(OCCN3CCOCC3)cc2)cn1)NCc1ccccc1`, the Potency was 0.0264 µM (active). The same measure, in the same setting: the figure for `CC(C)c1ccc(Cn2ccc3c4c(N)nc(NC5CC5)nc4ccc32)cc1` is 3.32 µM (active); for `Cc1ccc(-c2ncn(-c3ccc(Nc4nccc(-c5cccc(N6CCOCC6)c5)n4)cc3)n2)cn1` it is 0.0296 µM (active). Still for that read-out and setting: the figure for `CC[C@@]1(O)C(=O)OCc2c1cc1n(c2=O)Cc2cc3cc(O)ccc3nc2-1` is 0.418 µM (active); for `c1cc(-c2cnn3cc(-c4ccc(OCCN5CCCCC5)cc4)cnc23)ccn1` it is 3.72 µM (active); for `CC(C)c1cnn2c(NCc3ccccc3)cc(N[C@@H](CO)[C@H](O)CO)nc12` it is 0.187 µM (active). Still for that read-out and setting: the figure for `C[C@@H](Oc1cc(-c2cnn(C3CCNCC3)c2)cnc1N)c1c(Cl)ccc(F)c1Cl` is 4.18 µM (active); for `COc1cccc2nc(-c3cccs3)nc(NN3C(=O)C=C(C)C3=O)c12` it is 0.0372 µM (active).

Values taken from PubChem BioAssay (NCATS).
